Bioassay records (PubChem)
This is a sample that favours compounds with a hit; in the whole collection about 19% have one here.
Shiga toxin inh = Shiga toxin inhibition | Vero cells, Shiga toxin protein synthesis inhibition reporter | inhibition, % at 38.7 µM | 9.2% of 290,000 active | AID 2315; in the data active means inhibition mostly above about 28%, no sharp cut-off; inactive means mostly below about 43%; further: 0% is about no effect
Pf growth 48h = inhibits P. falciparum growth in the first generation, 48 h; Potency, µM (series often up to 28.7 µM), inactives show at the highest dose activity change, negative = inhibition, actives largely listed as inhibitors; AID 504832; 5.9% of 310,000 active; P. falciparum luciferase growth in erythrocytes, 48 h; further: potency means the concentration at half of the fitted maximal effect; on the % scale 0 is the no-effect control and ±100 the full control effect
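Luciferase-expressing P. falciparum in infected erythrocytes (2% hematocrit, 0.1% parasitemia final) in RPMI 1640/0.5% Albumax were exposed to compound for 48 hours at 37 C, 5% CO2; growth read as luminescence.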
LASV entry inh = blocks Lassa virus binding to or entry into cells; AID 540256; Potency, µM (top dose mostly 37.9 µM), for the others: at the top dose activity change, negative = inhibition, actives largely listed as inhibitors; 1.2% of 300,000 active; Lassa virus pseudotype entry inhibition, cell reporter; calls by dose curve; tested in HEK293 cells; further: potency means the concentration at half of the fitted maximal effect; on the % scale 0 is the no-effect control and ±100 the full control effect; nearly all actives have a fitted effect of over 50% in size
MARV entry inh = inhibitors of Marburg virus binding or cell entry; 1.8% of 300,000 active; AID 540276; Marburg virus pseudotyped entry inhibition, cell reporter; Potency, µM (doses to about 37.8 µM), without a hit: at the highest dose activity change, negative = inhibition, hits mostly inhibitors; calls by dose curve; tested in HEK293 cells; further: potency means the concentration at half of the fitted maximal effect; on the % scale 0 is the no-effect control and ±100 the full control effect
CHX counter = affects cycloheximide protein synthesis inhibition readout, counter-screen | 12% of 300,000 active | AID 2314 | max response, % | cell reporter, cycloheximide protein synthesis inhibition counterscreen; in the data active means max response mostly above about 13%, no sharp cut-off; inactive means mostly below about 14%; further: read at 38.3 µM for the half of the compounds with a filed dose; 0% is about no effect
Pf growth 96h = P. falciparum growth inhibition at 96 hours; P. falciparum luciferase reporter growth, 96 h; Potency, µM (highest dose often 28.7 µM), for the others: at the top dose activity change, negative = inhibition, most hits filed as inhibitors; 6.9% of 320,000 active; further: potency means the concentration at half of the fitted maximal effect; on the % scale 0 is the no-effect control and ±100 the full control effect
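Plates of compound plus infected erythrocytes (2% hematocrit, 0.05% parasitemia final) incubate 96 hours, 37 C, 5% CO2. Detection reagent added; reduced luminescence from the parasites' luciferase reporter flags inhibition.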
Starred values were filed as active, the others as inactive; u = inconclusive; x = no result shown; + = active, no number; [ ] = dose if it differs, or a comment. Unless noted, the call rests on the fitted dose curve; in most records, active means well fitted inhibition curve with a large enough effect; inconclusive means small, poorly fitted or top-dose-only effect, or another doubt; inactive means no such curve, though single readings can be large or run the other way.

SMILES	Shiga toxin inh	Pf growth 48h	LASV entry inh	MARV entry inh	CHX counter	Pf growth 96h
COc1ccc(OC)c(NC(=O)CSc2ncccn2)c1	20	x	u	13%	5	-4%
CCOC(=O)c1[nH]c(C(=O)O)c(CCC(=O)OC)c1C	-5	1%	8%	0%	1	12µM*
O=C(COC(=O)c1cccnc1Cl)Nc1ccc(N2CCCCC2)cc1	x	24%	x	x	x	90%
COc1ccc(C(=O)Nc2nc(C)cs2)cc1S(=O)(=O)N1CCCC1	3	-17%	24%	0%[46.1 µM]	-2	u
Cn1cccc1C(=O)OCc1ccc(C(C)(C)C)cc1	98*	128%	-30%	21%[46.1 µM]	32*	83%
CCOC(=O)c1ccc2c(c1)NCc1cccc(OC)c1O2	99*	151%	x	x	53*	247%
O=C(NNC(=S)NC1CCCCC1)c1ccc(Cl)s1	39	65%	3%	-2%[46.1 µM]	21*	2%
O=[N+]([O-])c1ccc2c(c1)-c1ccccc1C2=NO	x	x	9%	u	x	x
COCCN(C(=O)c1ccccc1)c1nnc(-c2cccnc2)s1	19	27%	25%	13%	2	u
Cc1ccccc1C(=O)Nc1cc(S(=O)(=O)N2CCCCC2)ccc1N1CCN(C)CC1	-9	u	28%	u	1	9.3µM*
O=C(CNC(=O)c1cccs1)N=Nc1c(O)[nH]c2ccc([N+](=O)[O-])cc12	-4	20%	x	x	-3	15%
Cc1cccc(NC(=O)c2oc3ccccc3c2NC(=O)Cc2coc3ccc(C(C)C)cc23)c1	x	x	3%[46.1 µM]	u	x	x
O=C(Nc1cccc(O)c1)c1cc(-c2ccco2)on1	49*	56%	14%	-3%	22*	133%
COc1ccc(NC(=O)[C@@H](c2ccccc2)N2Cc3ccccc3C2=O)cc1OC	x	x	-2%[46.1 µM]	5%[46.1 µM]	x	x
O=C1C(c2ccccc2)C(c2ccccc2)NC(c2ccccc2)C1c1ccccc1 (stereo not given)	-12	1.9µM*	u	u	-2	0%
COc1cccc(NC(=O)Nc2ccc3nsnc3c2)c1	97*	-12%	22%	22%	31*	-63%
COc1ccc2cc3c(N)c(C(=O)N4CCCC4)sc3nc2c1	101*	-22%	u	u	69*	-14%
CCc1ccc(N2C(=O)CN(Cc3cc(OC)c(OC)c(OC)c3)C2=S)cc1	-6	4%	-15%	u	-3	-19%
O=C(NCC(c1ccco1)N1CCN(c2ccccc2)CC1)c1ccco1 (stereo not given)	x	u	-17%	1%	x	28%
CCOC(=O)c1cnc(-n2nc(C)cc2C)nc1Nc1ccccc1OC	-5	u	x	x	-5	u
O=C(COC(=O)c1ccco1)c1ccc2ccccc2c1	124	21%	11%	-6%[46.1 µM]	56*	x
O=C1c2[nH]nc(-c3ccccc3O)c2C(c2cccc(O)c2)N1Cc1ccco1 (stereo not given)	-11	2%	0.5µM*	0%	0	u
Cc1ccc(NC(=O)COC(=O)C2CC2)cc1Cl	x	14%	u	-3%	x	33%
Cc1ccc(-c2ccc(C(=O)Nc3cccc(F)c3)o2)c2ccccc12	17	u	u	-28%	19	u
O=C(NCCc1csc2nc(-c3cccc(F)c3)nn12)c1ccc(Br)o1	x	x	2%[46.1 µM]	x	x	x
SMILES	Shiga toxin inh	Pf growth 48h	LASV entry inh	MARV entry inh	CHX counter	Pf growth 96h
O=C(NCc1ccccc1OC(F)(F)F)C1CCC(=O)N(C2CC2)C1 (stereo not given)	-8	21%	5%	27%	1	12µM*
Cc1ccc(-c2nc3ccccc3c(=O)n2O)cc1	19	u	26%[46.1 µM]	5%[46.1 µM]	5	u
COc1ccc(CN2CCC(n3nccc3NC(=O)C3CC3)CC2)c(OC)c1OC	-5	-3%	x	x	-1	u
CC(=O)N1CCc2cc(NC(=O)c3ccc(C)cc3)ccc21	47*	14%	16µM*	u	34*	x
CC(C)Cc1nc(N2CCOCC2)c(C#N)c2c1COC(C)(C)C2	-11	10µM*	-14%	u	-1	x
COc1ccc(NC(=O)Cn2nnc3sc4c(c3c2=O)CCC(C)C4)c(OC)c1 (stereo not given)	x	x	u	-21%[46.1 µM]	x	x
COC(=O)Cn1cc(C(=O)C(C)(C)C)c2ccccc21	-12	18%	9%	-2%[46.1 µM]	-1	2%
O=C(Nc1nc2c(s1)CCc1ccccc1-2)c1cccs1	94*	u	-17%	-14%	41*	u
CC(C)=N/N=C(/c1ccc([N+](=O)[O-])cc1)C12CN3CN(CN(C3)C1)C2	-4	0%	-13%	-4%[46.1 µM]	-9	13µM*
O=C(O)CCC(NS(=O)(=O)c1ccc(N2CCCC2=O)cc1)C(=O)O (stereo not given)	18	16%	-12%	3%	1	-26%
O=C(CCCC(=O)N(CC(=O)NC1CCCC1)c1cccc(F)c1)Nc1ccccn1	-3	-1%	-28%[46.1 µM]	-7%[46.1 µM]	1	-19%
Cn1c(Cl)c(/C=N/OC(=O)c2ccccc2Cl)c2ccccc21	24	29%	u	-2%	14*	75%
O=C(/C=C/c1ccco1)Nc1ccc(N2CCCC2)cc1	66*	2%	u	u	68*	3%
CCC1=C(OC(=O)N(CC)CC)N2C(=O)OC(=NCC(=O)OC)[C@]2(Cc2ccccc2)[C@H]2C1=CC[C@H]1C(=O)N(c3ccccc3)C(=O)[C@H]12	-4	6.6µM*	x	x	-4	9.3µM*
CCOc1ccc(NC(=O)CSc2nc3c([nH]c4ccccc43)c(=O)n2C)cc1	-7	24%	x	x	-7	-32%[1.15 µM]
C=CCNC(=S)NNc1nc(Nc2ccccc2)nc(N2CCCCC2)n1	26	1%	2%	-20%[46.1 µM]	-3	u
Fc1ccccc1N1CCN(c2cnc3ccccc3n2)CC1	82*	214%	u	u	56*	339%
O=C(O)Cn1c2ccccc2c2n[nH]c(=S)nc21	x	-5%	1%[46.1 µM]	12%[46.1 µM]	-4	3.7µM*
CC(C)(CO)NCc1cccc(OCc2ccc(Cl)cc2)c1	+	-24%	u	u	14	u
O=S(=O)(NCCc1ccc2c(c1)OCCO2)c1cccs1	16	-3%	-6%	u	19*	39%
O=C(Nc1ccccc1F)c1cc(Cl)sc1Cl	72*	x	8%	21%	31*	23%
CCOC(=O)c1c(Cc2ccccc2)c[nH]c1C	61*	32%	x	x	31*	4%
O=C(C1=C[C@@H](c2ccc3c(c2)OCO3)C[C@@H](OCCCCO)O1)N1CCN(Cc2ccc3c(c2)OCO3)CC1	-8	u	x	x	1	10µM*
O=C(NCc1ccc(Cl)cc1)c1ccc2c(=O)n(CC3CCCO3)c(=S)[nH]c2c1 (stereo not given)	1	-29%	u	8%[46.1 µM]	-3	12µM*
O=C(NC1C=CS(=O)(=O)C1)c1sc2ccccc2c1Cl (stereo not given)	32	8.3µM*	u	21µM*	17*	x
Cc1noc(C)c1COc1ccc(C(=O)OCC(=O)N2c3ccccc3NC(=O)C2(C)C)cc1	7	x	-16%	-11%	-5	u
Cc1n(CC(O)COCc2ccccc2)c2ccccc2[n+]1C (stereo not given)	-11	9.3µM*	5%	17%	-3	3.3µM*
